Consider 14 compounds from PubChem BioAssay.

Assay [1] in a line: inhibitors of TNFa-induced NFkB p65 translocation, primary screen, imaging, HUVEC, MLSMR starter and 10KST1 sets (AID 438;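 active means inhibition above 20% together with a positive visual image hit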;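 further: compound added about 3h40 before a 20 min TNFalpha stimulation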;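 on inhibition: signal is the nuclear over cytoplasmic p65 intensity ratio per well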). The note with it: HUVEC TNFa-induced p65 nuclear translocation; cell count: measured here: nuclei count (cytotoxicity indicator), at 2.08 µM; inhibition: at 2 µM, stronger effect = higher value, 0% TNFa-plus-vehicle, 100% no-TNFa wells.
The nature of assay [2]: reduction of polyQ htt aggregates in cells – imaging, exon1htt(103Q)mCFP cells, high-content imaging, primary screen (AID 483;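 active means visual image review flags a hit and inhibition of aggregation exceeds 20%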;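 further: compound exposure lasted 3 days before fixation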;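 on nuclei count: percent of the per-plate median nuclei count of sample wells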). Conditions: exon1htt(103Q)mCFP cell line, aggregate imaging, at 2 µM; inhibition of aggregation: stronger effect = higher value; nuclei count: measured here: cell count, toxicity.
Assay [3] in a line: endothelial E-selectin expression blockers – imaging, HUVEC, immunofluorescence, MLSMR starter and 10KST1 sets, primary screen (AID 487).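 On inhibition: signal is fraction of cell area covered by stained E-selectin grains.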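 On nuclei count: 100% = median nuclei count of all wells on the same plate.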 The note with it: HUVEC TNFalpha-induced E-selectin immunofluorescence imaging, at 2 µM; inhibition: stronger effect = higher value; nuclei count: measured here: cell number, toxicity.
Assay [4] has as its target Voltage-gated potassium channel subunit beta-2 (Rattus norvegicus) (UniProt P62483). Put plainly: inhibitors of rat Kvbeta2 reductase activity – biochemical, NADPH fluorescence, primary screen (AID 622;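 active means fluorescence slope higher than the sample average by over 3 SD, cut at about -0.22 in these data, passing the limit was not always enough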;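 further: slope of raw intensity against log time taken from 70 to 1610 s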). The note with it: recombinant KvBeta, 4-cyanobenzaldehyde reduction, at 10 µM, stronger effect = higher value.
Assay [5] has the same target. Kind of assay: enhancers of rat Kvbeta2 NADPH turnover – biochemical, NADPH fluorescence, primary screen (AID 623;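 active means NADPH fluorescence slope more negative than the mean of all samples by about 3 SD, 99.7% confidence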;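 further: fluorescence intensity change per second fitted from 20 to 320 s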). The note with it: Recombinant KvBeta, NADPH fluorescence decrease slope, 10 min; at 10 µM; stronger effect = lower value.
Assay [6] has as its target Alpha-2C adrenergic receptor (Homo sapiens) (UniProt P18825). Put plainly: compounds altering alpha2C-coupled GIRK flux – cell-based, HEK293 alpha2C/GIRK1/2, thallium flux, primary screen (AID 624;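 active means fluorescence slope after compound addition differing from the mean of all screened samples at 99.7% confidence, in either direction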;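 further: slope of fluorescence ratio to pre-addition baseline per second over 15 to 24 s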). Conditions: thallium flux BTC fluorescence, at 10 µM, actives lie on both sides.
Assay [7] in a line: blockers of RIG-like receptor reporter activation – cell-based, Sendai virus stimulus, luciferase, 10K MLSCN set, TLR/RLR signaling modifier project, primary screen (AID 602276;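 active means inhibition at or above 50% at 10 µM; inactive means inhibition below 50%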;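 further: firefly luciferase from ISG56 promoter only with Renilla not read in this screen; 0% = Sendai virus plus DMSO and 100% = medium plus DMSO without virus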). Conditions: HEK293 RL24 IRF3 luciferase reporter, at 10 µM, stronger effect = higher value. For orientation: A reporter such as luciferase makes a cellular process visible.
A short description of assay [8]: TLR3 IRF3 reporter activation blockers – cell-based, poly I:C stimulus, luciferase, 10K MLSCN set, primary screen (AID 602277;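 active means inhibition of the reporter signal at or above 50%; inactive means inhibition below 50%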). The note with it: HEK293-TLR3 RL24 IRF3 luciferase reporter, at 10 µM, stronger effect = higher value.

Usually inhibition stands for the change of the read-out against control, counted positive when it falls.

Structures are written as SMILES. Calls of active or inactive are those of the source.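 How the source made its calls, unless noted: active means visually confirmed hit in the image check and inhibition above 20%; inconclusive means visually confirmed hit but inhibition not above 20%; inactive means no visual hit in the image check.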

Voltage-gated potassium channel subunit beta-2 (Rattus norvegicus), sequence (P62483 whole entry, looked up): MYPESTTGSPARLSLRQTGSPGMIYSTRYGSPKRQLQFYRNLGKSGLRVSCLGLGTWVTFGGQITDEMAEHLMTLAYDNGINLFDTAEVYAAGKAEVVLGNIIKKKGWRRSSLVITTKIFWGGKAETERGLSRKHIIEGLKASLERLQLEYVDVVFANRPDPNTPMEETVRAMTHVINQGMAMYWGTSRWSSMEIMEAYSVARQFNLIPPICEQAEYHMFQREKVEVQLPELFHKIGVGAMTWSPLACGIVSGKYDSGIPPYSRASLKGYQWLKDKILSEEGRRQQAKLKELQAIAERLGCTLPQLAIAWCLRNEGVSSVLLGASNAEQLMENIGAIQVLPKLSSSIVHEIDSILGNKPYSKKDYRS
Alpha-2C adrenergic receptor (Homo sapiens), sequence (P18825 whole entry, looked up): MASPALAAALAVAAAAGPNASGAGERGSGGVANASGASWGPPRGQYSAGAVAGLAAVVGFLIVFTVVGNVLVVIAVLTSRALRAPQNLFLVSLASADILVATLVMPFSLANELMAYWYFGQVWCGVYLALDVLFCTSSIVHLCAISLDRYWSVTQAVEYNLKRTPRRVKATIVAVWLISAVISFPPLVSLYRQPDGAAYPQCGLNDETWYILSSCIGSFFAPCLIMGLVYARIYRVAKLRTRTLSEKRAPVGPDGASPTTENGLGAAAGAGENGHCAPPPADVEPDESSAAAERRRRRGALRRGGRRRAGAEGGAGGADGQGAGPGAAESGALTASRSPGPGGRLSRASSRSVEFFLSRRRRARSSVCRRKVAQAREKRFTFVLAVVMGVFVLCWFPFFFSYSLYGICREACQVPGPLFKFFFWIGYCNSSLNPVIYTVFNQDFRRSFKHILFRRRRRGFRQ

For `CCn1c(=S)ccc2ccc(OC)cc21`, the cell count in assay [1] is 296. Besides, the inhibition in assay [1] is 5.3% (inactive); in assay [3], -13.4% (inactive); in assay [7] it was -6.3% (inactive); in assay [8], 29% (inactive). Besides, in assay [2], the inhibition of aggregation was -4.2% (inactive). For the same compound, the nuclei count was 77.6% in assay [2] and 120% in assay [3]. The fluorescence slope in assay [4] was -0.599 (inactive). For the same compound, the NADPH fluorescence slope in assay [5] is -9.6e-06 (inactive). In addition, the slope in assay [6] is 0.0055 (inactive).
Turning to `CCCN(Cc1cc2cc(C)ccc2[nH]c1=O)C(=O)c1cccc(OC)c1`, in assay [1], the cell count was 594. In addition, the inhibition in assay [1] was 8.2% (inactive); in assay [3] it was -74% (inactive); in assay [7] it was 10.4% (inactive); in assay [8], 10.9% (inactive). The inhibition of aggregation in assay [2] was -3.9% (inactive). In addition, the results for the nuclei count in assay [2] and in assay [3] were 101% and 107%, respectively. In addition, in assay [4], the fluorescence slope is -0.506 (inactive). Further, in assay [5], the NADPH fluorescence slope was -5.1e-05 (inactive). Besides, the slope in assay [6] is 0.00579 (inactive).
As to `CC(C)(C)n1nnnc1CN1CCN(C2CCCC2)CC1`, in assay [1], the cell count turned out to be 798. For the same compound, the inhibition in assay [1] is -8.1% (inactive); in assay [3], -52.3% (inactive); in assay [7], -0.428% (inactive); in assay [8], 21.3% (inactive). In addition, the inhibition of aggregation in assay [2] is 9.7% (inactive). The nuclei count in assay [2] came out at 136%; in assay [3] it was 107%. In addition, the fluorescence slope in assay [4] is -0.472 (inactive). The NADPH fluorescence slope in assay [5] was -4.3e-05 (inactive). In assay [6], the slope is 0.00587 (inactive).
Turning to `CCOC(=O)C1=C(O)C(=O)N(c2ccc(S(N)(=O)=O)cc2)C1c1ccccc1` (centres undefined), the cell count in assay [1] came to 431. Besides, the inhibition is -0.4% (inactive) in assay [1], -31.8% (inactive) in assay [3], 2.23% (inactive) in assay [7] and -14.6% (inactive) in assay [8]. In addition, the inhibition of aggregation in assay [2] was -10.8% (inactive). Moreover, the figures for the nuclei count in assay [2] and in assay [3] were 108% and 117%, respectively. Moreover, the fluorescence slope in assay [4] was -0.61 (inactive). In assay [5], the NADPH fluorescence slope was -1.5e-05 (inactive). Also, in assay [6], the slope is 0.00391 (inactive).
Consider `COc1cc2c(c(OC)c1)C(c1ccncc1)CC(=O)N2` (centres undefined), for which, in assay [1], the cell count worked out at 624. In addition, the inhibition was -11.6% (inactive) in assay [1], -42.5% (inactive) in assay [3], -9.07% (inactive) in assay [7] and 3.48% (inactive) in assay [8]. Besides, the inhibition of aggregation in assay [2] was -25.7% (inactive). For the same compound, the nuclei count in assay [2] turned out to be 111%; in assay [3], 116%. The fluorescence slope in assay [4] is -0.565 (inactive). Moreover, in assay [5], the NADPH fluorescence slope is -2.7e-06 (inactive). Besides, in assay [6], the slope was 0.0063 (inactive).
Take `Oc1ccc2ccccc2c1CN1CCN(c2ccccc2F)CC1`: in assay [1], the cell count worked out at 564. Further, the inhibition in assay [1] is 2.2% (inactive); in assay [3] it was 9.5% (inactive); in assay [7] it was 9.17% (inactive); in assay [8], 26.6% (inactive). The inhibition of aggregation in assay [2] was 7.8% (inactive). For the same compound, the nuclei count in assay [2] was determined as 107%; in assay [3], 111%. Also, in assay [4], the fluorescence slope was -0.574 (inactive). The NADPH fluorescence slope in assay [5] was -3.4e-05 (inactive). The slope in assay [6] is 0.00592 (inactive).
As for `CCc1ccc(Nc2cc(=O)n(C3CCCCC3)c(=O)[nH]2)cc1`, the cell count in assay [1] stood at 385. The inhibition was 3.9% (inactive) in assay [1], -1.5% (inactive) in assay [3], -13.5% (inactive) in assay [7] and -97.2% (inactive) in assay [8]. Also, the inhibition of aggregation in assay [2] was -8.7% (inactive). Also, the nuclei count turned out to be 104% in assay [2] and 121% in assay [3]. Further, the fluorescence slope in assay [4] is -0.579 (inactive). The NADPH fluorescence slope in assay [5] was -2.4e-05 (inactive). The slope in assay [6] was 0.00696 (inactive).
Turning to `Cc1c(Cl)cccc1N1C(=O)c2ccccc2C1=O`, the cell count in assay [1] amounted to 275. For the same compound, the inhibition is 7.5% (inactive) in assay [1], 16.9% (inactive) in assay [3], -1.09% (inactive) in assay [7] and 15.5% (inactive) in assay [8]. Further, the inhibition of aggregation in assay [2] is -0.9% (inactive). For the same compound, the nuclei count worked out at 90.5% in assay [2] and 93.5% in assay [3]. Also, the fluorescence slope in assay [4] was -0.502 (inactive). Moreover, the NADPH fluorescence slope in assay [5] was -3.6e-05 (inactive). In assay [6], the slope is 0.00611 (inactive).
In the case of `CCOCCCNC(=O)C1CCC(CNS(=O)(=O)c2cccc3nsnc23)CC1` (centres undefined), in assay [1], the cell count came to 808. The inhibition in assay [1] is 6.8% (inactive); in assay [3] it was -19.9% (inactive); in assay [7], 8.12% (inactive); in assay [8], 22.9% (inactive). Further, the inhibition of aggregation in assay [2] was -28.4% (inactive). Also, the nuclei count came out at 103% in assay [2] and 119% in assay [3]. Further, the fluorescence slope in assay [4] was -0.476 (inactive). The NADPH fluorescence slope in assay [5] was -4.4e-05 (inactive). Further, in assay [6], the slope is 0.00547 (inactive).
For `CCOC(=O)C1CCCN(CCCc2ccccc2)C1` (centres undefined), the cell count in assay [1] stood at 361. In addition, the inhibition in assay [1] was -17.4% (inactive); in assay [3] it was -32.5% (inactive); in assay [7], 6.58% (inactive); in assay [8] it was 38% (inactive). Also, in assay [2], the inhibition of aggregation is -1.3% (inactive). Besides, the nuclei count in assay [2] stood at 118%; in assay [3] it was 108%. For the same compound, the fluorescence slope in assay [4] was -0.438 (inactive). The NADPH fluorescence slope in assay [5] was -2.5e-05 (inactive). In addition, in assay [6], the slope was 0.00567 (inactive).
With `CCOc1ccccc1NC(=O)CN(c1ccc(C)cc1)S(=O)(=O)c1c(C)noc1C`, the cell count in assay [1] was 322. The inhibition was 2.2% (inactive) in assay [1], 35.2% (inactive) in assay [3], 6.02% (inactive) in assay [7] and 28.1% (inactive) in assay [8]. Besides, the inhibition of aggregation in assay [2] is 20.6% (inactive). Further, the figures for the nuclei count in assay [2] and in assay [3] were 97.9% and 64.7%, respectively. Moreover, the fluorescence slope in assay [4] is -0.606 (inactive). The NADPH fluorescence slope in assay [5] was -6.6e-05 (inactive). Also, in assay [6], the slope was 0.00658 (inactive).
Take `CC1(C)Cc2ccccc2C(N)=C1C#N`: the cell count in assay [1] stood at 331. For the same compound, the inhibition in assay [1] was -0.8% (inactive); in assay [3] it was 9.4% (inactive); in assay [7], -11.4% (inactive); in assay [8] it was -26.4% (inactive). Moreover, the inhibition of aggregation in assay [2] was 35.2% (active). The figures for the nuclei count in assay [2] and in assay [3] were 71.1% and 102%, respectively. The fluorescence slope in assay [4] was -0.479 (inactive). Moreover, the NADPH fluorescence slope in assay [5] was 2e-05 (inactive). Further, in assay [6], the slope was 0.00508 (inactive).
Turning to `COC(=O)c1ccccc1NC(=O)N1CCCC1`, the cell count in assay [1] was determined as 380. Besides, the inhibition was -0.9% (inactive) in assay [1], -45.5% (inactive) in assay [3], -4.5% (inactive) in assay [7] and 0.116% (inactive) in assay [8]. In assay [2], the inhibition of aggregation is 0.5% (inactive). In addition, the nuclei count in assay [2] came out at 99.5%; in assay [3], 115%. Further, the fluorescence slope in assay [4] was -0.434 (inactive). In assay [5], the NADPH fluorescence slope is -3.7e-06 (inactive). Also, in assay [6], the slope is 0.00581 (inactive).
In the case of `CCOP(=O)(c1ccc(N(C)C)cc1)C(O)c1ccccc1OC` (centres undefined), in assay [1], the cell count is 728. Also, the inhibition in assay [1] is -5.5% (inactive); in assay [3] it was -31.9% (inactive); in assay [7] it was 1.78% (inactive); in assay [8], 10.6% (inactive). Further, the inhibition of aggregation in assay [2] is -2.8% (inactive). In addition, the nuclei count in assay [2] worked out at 113%; in assay [3], 116%. Further, the fluorescence slope in assay [4] was -0.387 (inactive). For the same compound, the NADPH fluorescence slope in assay [5] was 4.7e-05 (inactive). Moreover, the slope in assay [6] is 0.00598 (inactive).
